# PubChem BioAssay AID1159580 (chemical genetic matrix, 2015)
# Where “and” joins values, the source holds several entries; their conditions need not be identical. Identical values can stand only once. The whole screen tested about 5,500 compounds, of which about 2,000 (36%) were called active. Another 18% or so got no clear call; they are omitted. The list shows a part of the results. A number with no mark means an inactive call. No stated cut-off is given here; in the data, active means normalized growth mostly below about 0.91 (no sharp cut-off); inconclusive means no clear call, values can overlap the other calls; inactive means mostly above about 0.92.
# Test: chemical genetic growth profiling, strain panel (AID 1159580);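 further: tested at 20 µM; growth read once vehicle control cultures reached saturation at 30 °C; 1 = growth at the plate median or of vehicle wells; lower values mean less growth of the strain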
# Details: S. cerevisiae deletion strains, growth OD
structure (smiles),measurement,setting,value
CCOc1ccc(C(=O)c2ccc(O)c(O)c2O)cc1,normalized growth,"locus YAL021C, strain ccr4, active compounds read low",0.754 (active)
same,normalized growth,"locus YAL026C, strain drs2, active compounds read low",0.844 (active)
same,normalized growth,"locus YAL030W, strain snc1, active compounds read low",0.936
same,normalized growth,"locus YBL061C, strain skt5, active compounds read low",0.898 (active)
same,normalized growth,"locus YBR009C, strain hhf1, active compounds read low",0.926
same,normalized growth,"locus YBR021W, strain FUR4, active compounds read low",0.926
same,normalized growth,"locus YBR023C, strain chs3, active compounds read low",0.84 (active)
same,normalized growth,"locus YBR171W, strain sec66, active compounds read low",0.899
same,normalized growth,"locus YBR229C, strain ROT2, active compounds read low",0.979
same,normalized growth,"locus YBR231C, strain swc5, active compounds read low",0.829 (active)
same,normalized growth,"locus YBR279W, strain paf1, active compounds read low",0.927 (active)
same,normalized growth,"locus YCL011C, strain gbp2, active compounds read low",0.945
same,normalized growth,"locus YCL016C, strain dcc1, active compounds read low",0.919
same,normalized growth,"locus YCL029C, strain bik1, active compounds read low",0.857 (active)
same,normalized growth,"locus YCL061C, strain MRC1, active compounds read low",0.908 (active)
same,normalized growth,"locus YCL069W, strain vba3, active compounds read low",0.96
same,normalized growth,"locus YCR088W, strain abp1, active compounds read low",0.949
same,normalized growth,"locus YDL005C, strain med2, active compounds read low",0.973
same,normalized growth,"locus YDL035C, strain GPR1, active compounds read low",0.899
same,normalized growth,"locus YDL040C, strain nat1, active compounds read low",0.971
same,normalized growth,"locus YDL074C, strain BRE1, active compounds read low",0.741 (active)
same,normalized growth,"locus YDL101C, strain DUN1, active compounds read low",0.849 (active)
same,normalized growth,"locus YDL134C, strain PPH21, active compounds read low",0.853 (active)
same,normalized growth,"locus YDL185W, strain tfp1, active compounds read low",0.845 (active)
same,normalized growth,"locus YDL192W, strain arf1, active compounds read low",0.868 (active)
same,normalized growth,"locus YDR001C, strain nth1, active compounds read low",0.963
same,normalized growth,"locus YDR069C, strain doa4, active compounds read low",0.703 (active)
same,normalized growth,"locus YDR101C, strain arx1, active compounds read low",0.911 (active)
same,normalized growth,"locus YDR137W, strain rgp1, active compounds read low",0.701 (active)
same,normalized growth,"locus YDR159W, strain sac3, active compounds read low",0.924
same,normalized growth,"locus YDR162C, strain NBP2, active compounds read low",0.823 (active)
same,normalized growth,"locus YDR195W, strain ref2",1.04
same,normalized growth,"locus YDR297W, strain sur2, active compounds read low",0.928
same,normalized growth,"locus YDR318W, strain mcm21, active compounds read low",0.907 (active)
same,normalized growth,"locus YDR334W, strain swr1, active compounds read low",0.877 (active)
same,normalized growth,"locus YDR335W, strain msn5, active compounds read low",0.858 (active)
same,normalized growth,"locus YDR388W, active compounds read low",0.955
same,normalized growth,"locus YDR392W, strain spt3, active compounds read low",0.87
same,normalized growth,"locus YDR502C, strain sam2, active compounds read low",0.861 (active)
same,normalized growth,"locus YEL003W, strain gim4, active compounds read low",0.893 (active)
same,normalized growth,"locus YEL037C, strain rad23, active compounds read low",0.928
same,normalized growth,"locus YEL061C, strain CIN8 (second series), active compounds read low",0.958
same,normalized growth,"locus YEL061C, strain CIN8, active compounds read low",0.901 (active)
same,normalized growth,"locus YER015W, strain faa2, active compounds read low",0.883 (active)
same,normalized growth,"locus YER016W, strain bim1, active compounds read low",0.924
same,normalized growth,"locus YER110C, active compounds read low",0.989
same,normalized growth,"locus YER111C, strain swi4, active compounds read low",0.72 (active)
same,normalized growth,"locus YER155C, strain BEM2 (second series), active compounds read low",0.902
same,normalized growth,"locus YER155C, strain BEM2, active compounds read low",0.991
same,normalized growth,"locus YER167W, strain BCK2, active compounds read low",0.953
same,normalized growth,"locus YFR010W, strain ubp6, active compounds read low",0.854 (active)
same,normalized growth,"locus YGL078C, strain dbp3, active compounds read low",0.965
same,normalized growth,"locus YGL086W, strain mad1, active compounds read low",0.86 (active)
same,normalized growth,"locus YGL167C, strain pmr1, active compounds read low",0.917
same,normalized growth,"locus YGL173C, strain kem1, active compounds read low",0.853 (active)
same,normalized growth,"locus YGL227W, strain vid30, active compounds read low",0.982
same,normalized growth,"locus YGL240W, strain doc1, active compounds read low",0.955
same,normalized growth,"locus YGL248W, strain PDE1, active compounds read low",0.837 (active)
same,normalized growth,"locus YGL253W, strain hxk2, active compounds read low",0.928
same,normalized growth,"locus YGR078C, strain PAC10, active compounds read low",0.821 (active)
same,normalized growth,"locus YGR135W, strain pre9, active compounds read low",0.85 (active)
same,normalized growth,"locus YGR252W, strain gcn5, active compounds read low",0.861
same,normalized growth,"locus YHR013C, strain ard1, active compounds read low",0.852
same,normalized growth,"locus YHR027C, strain rpn1, active compounds read low",0.869 (active)
same,normalized growth,"locus YHR030C, strain SLT2, active compounds read low",0.824 (active)
same,normalized growth,"locus YHR079C, strain IRE1 (second series), active compounds read low",0.902 (active)
same,normalized growth,"locus YHR079C, strain IRE1, active compounds read low",0.898
same,normalized growth,"locus YHR094C, strain hxt1, active compounds read low",0.993
same,normalized growth,"locus YHR129C, strain ARP1, active compounds read low",0.826 (active)
same,normalized growth,"locus YHR142W, strain chs7, active compounds read low",0.786 (active)
same,normalized growth,"locus YHR200W, strain rpn10, active compounds read low",0.886 (active)
same,normalized growth,"locus YIL066C, strain RNR3, active compounds read low",0.88
same,normalized growth,"locus YIL073C, strain SPO22, active compounds read low",0.848
same,normalized growth,"locus YIL125W, strain kgd1, active compounds read low",0.951
same,normalized growth,"locus YIR030C, strain dcg1, active compounds read low",0.976
same,normalized growth,"locus YJL092W, strain hpr5, active compounds read low",0.955
same,normalized growth,"locus YJL095W, strain BCK1 (second series), active compounds read low",0.908 (active)
same,normalized growth,"locus YJL095W, strain BCK1, active compounds read low",0.784 (active) and 0.833 (active)
same,normalized growth,"locus YJL115W, strain asf1, active compounds read low",0.966
same,normalized growth,"locus YJL129C, strain trk1, active compounds read low",0.944
same,normalized growth,"locus YJL134W, strain LCB3, active compounds read low",0.968
same,normalized growth,"locus YJL154C, strain vps35, active compounds read low",0.953
same,normalized growth,"locus YJL164C, strain tpk1, active compounds read low",0.877 (active)
same,normalized growth,"locus YJL166W, strain qcr8, active compounds read low",0.933
same,normalized growth,"locus YJL168C, strain set2, active compounds read low",0.963
same,normalized growth,"locus YJL187C, strain SWE1 (second series), active compounds read low",0.632 (active)
same,normalized growth,"locus YJL187C, strain SWE1, active compounds read low",0.915 (active)
same,normalized growth,"locus YJR066W, strain TOR1, active compounds read low",0.812 (active)
